In publication PMC11995724, “Antibiotic target discovery by integrated phenotypic and activity-based profiling of electrophilic fragments” (Cell chemical biology, 2025):
Out of some 3,200 compounds screened, about 75 (2%) showed an effect of 50% or more. The sample holds strong results, similar compounds and a random draw of the others, so the mix is not that of the screen.

Test system: T1, S. aureus MSSA476
T1 construct: MSSA476
Parameters: species or system S. aureus MSSA476 (TSB) or V. cholerae SAD30 (LB); 384-well bacterial growth screen at 25 uM, OD600 relative to DMSO control
Conditions: relative growth, OD600, TSB; 25 µM; inhibitor

Row | Structure (SMILES) | % of control remaining
1 | C=CC(=O)N(CC)CC(=O)N1CCCC1c1cn(C)nc1C (stereo not drawn) [2-N12, N-{2-[2-(1,3-dimethyl-1H-pyrazol-4-yl)pyrrolidin-1-yl]-2-oxoethyl}-N-ethylprop-2-enamide] | 110.009%
2 | O=C(CCl)c1c[nH]c2ccc(F)cc12 [10-O11, 2-chloro-1-(5-fluoro-1H-indol-3-yl)ethan-1-one] | 120.625%
3 | C=CC(=O)N1CCCC1c1nc(N(C)C)no1 (centres unmarked) [2-C21, 1-{2-[3-(dimethylamino)-1,2,4-oxadiazol-5-yl]pyrrolidin-1-yl}prop-2-en-1-one] | 104.439%
4 | Cn1cccc1C(=O)CCl [10-B04, 2-chloro-1-(1-methyl-1H-pyrrol-2-yl)ethan-1-one] | 122.188%
5 | N#CC(C(=O)Nc1ccc(Cl)cc1)=C(S)Nc1ccccc1 [8-H22, N-(4-chlorophenyl)-2-cyano-3-(phenylamino)-3-sulfanylprop-2-enamide] | 74.3568%
6 | N#CCCSc1ccccc1NC(=O)CCl [6-N12, 2-chloro-N-{2-[(2-cyanoethyl)sulfanyl]phenyl}acetamide] | 88.439%
7 | O=C(CCl)c1ccc(C(F)(F)F)cc1 [10-B10, 2-chloro-1-[4-(trifluoromethyl)phenyl]ethan-1-one] | 135.938%
8 | O=C(CCl)Cc1ccc(Cl)c(Cl)c1 [10-E15, 1-chloro-3-(3,4-dichlorophenyl)propan-2-one] | 111.25%
9 | C=CC(=O)N1CCOCC2(COCCN2C)C1 (centres unmarked) [3-J14, 1-{1-methyl-4,8-dioxa-1,11-diazaspiro[5.6]dodecan-11-yl}prop-2-en-1-one] | 109.012%
10 | O=C(CCl)c1ccc(Cl)c(Cl)c1 [10-L16, 2-chloro-1-(3,4-dichlorophenyl)ethan-1-one] | 5%
11 | N#CC(=Cc1cccc(Cl)c1Cl)C(=O)NCc1ccccc1 [8-L04, N-benzyl-2-cyano-3-(2,3-dichlorophenyl)prop-2-enamide] | -0.332%
12 | NC(=O)c1ccc(NC(=O)CCl)cc1 [4-P04, 4-(2-chloroacetamido)benzamide] | 95.2835%
13 | CCC(c1cc(Cl)cc(Cl)c1)N(C)C(=O)CCl (centres unmarked) [7-L10, 2-chloro-N-[1-(3,5-dichlorophenyl)propyl]-N-methylacetamide] | 75.0392%
14 | Cc1nn(-c2ccccc2)c(Cl)c1C=C(C#N)C(=O)NC(C)C [9-J17, 3-(5-chloro-3-methyl-1-phenyl-1H-pyrazol-4-yl)-2-cyano-N-(propan-2-yl)prop-2-enamide] | 77.9026%
15 | C=CC(=O)NCc1ncoc1C(F)(F)F [3-E18, N-{[5-(trifluoromethyl)-1,3-oxazol-4-yl]methyl}prop-2-enamide] | 106.922%
16 | O=C1C=CC(=O)N1c1ccccc1F [10-D17, 1-(2-fluorophenyl)-2,5-dihydro-1H-pyrrole-2,5-dione] | 118.75%
17 | COc1ccc(N2C(=O)C=CC2=O)c([N+](=O)[O-])c1 [10-L11, 1-(4-methoxy-2-nitrophenyl)-2,5-dihydro-1H-pyrrole-2,5-dione] | 100%
18 | CCN(Cc1ccc(C#N)cc1F)C(=O)CCl [5-H08, 2-chloro-N-[(4-cyano-2-fluorophenyl)methyl]-N-ethylacetamide] | 105.282%
19 | N#CC(=Cc1cnc2ccc(C#N)cn12)C(=O)Nc1ccc(F)cc1 [9-E20, 2-cyano-3-{6-cyanoimidazo[1,2-a]pyridin-3-yl}-N-(4-fluorophenyl)prop-2-enamide] | 103.67%
20 | CC(C)OC(=O)c1ccc(NC(=O)C(C)Cl)cc1 (centres unmarked) [4-K08, propan-2-yl 4-(2-chloropropanamido)benzoate] | 110.148%
21 | COc1ccc(-n2c(C)cc(C(=O)CCl)c2C)cc1 [10-I12, 2-chloro-1-[1-(4-methoxyphenyl)-2,5-dimethyl-1H-pyrrol-3-yl]ethan-1-one] | 127.813%

Row | Structure (SMILES) | % of control remaining
22 | CN(C(=O)CCl)C(c1ccc(Cl)cc1)C(F)(F)F (stereo not drawn) [7-J16, 2-chloro-N-[1-(4-chlorophenyl)-2,2,2-trifluoroethyl]-N-methylacetamide] | 101.413%
23 | Cc1cc(C(=O)CCl)c(C)n1-c1ccc2c(c1)OCO2 [10-K14, 1-[1-(1,3-dioxaindan-5-yl)-2,5-dimethyl-1H-pyrrol-3-yl]-2-chloroethan-1-one] | 139.375%
24 | CC(Cl)C(=O)NC(C)c1ccc(C(F)(F)F)nc1Cl (stereo not drawn) [7-G09, 2-chloro-N-{1-[2-chloro-6-(trifluoromethyl)pyridin-3-yl]ethyl}propanamide] | 111.774%
25 | CC(O)=C(C#N)C(=O)Nc1ccc(-c2ccccc2Cl)c(Cl)c1 [9-L22, 2-cyano-N-{2,2'-dichloro-[1,1'-biphenyl]-4-yl}-3-hydroxybut-2-enamide] | 33.2584%
26 | N#CC(C(=O)CCl)=C1NC(=O)c2ccccc2N1 [10-P14, 4-chloro-3-oxo-2-(4-oxo-1,2,3,4-tetrahydroquinazolin-2-ylidene)butanenitrile] | 93.75%
27 | COc1cccc(N2C(=O)C=CC2=O)c1 [10-K03, 1-(3-methoxyphenyl)-2,5-dihydro-1H-pyrrole-2,5-dione] | 124.375%
28 | N#Cc1c(NC(=O)CCl)oc(-c2cccs2)c1-c1cccs1 [6-I09, 2-chloro-N-[3-cyano-4,5-bis(thiophen-2-yl)furan-2-yl]acetamide] | 37.9024%
29 | O=C(CCl)c1ccc(Oc2ccccc2)cc1 [10-G20, 2-chloro-1-(4-phenoxyphenyl)ethan-1-one] | -0.625%
30 | N#CC(C(=O)CCl)=C1Nc2ccccc2S1 [10-J04, 4-chloro-2-(2,3-dihydro-1,3-benzothiazol-2-ylidene)-3-oxobutanenitrile] | 43.75%
31 | CC(c1ccc(C(F)(F)F)cc1F)N(C)C(=O)CCl (stereo not drawn) [7-P18, 2-chloro-N-{1-[2-fluoro-4-(trifluoromethyl)phenyl]ethyl}-N-methylacetamide] | 94.5055%
32 | Cc1cccc(N(Cc2ccccc2)C(=O)CCl)c1 [6-O07, N-benzyl-2-chloro-N-(3-methylphenyl)acetamide] | 98%
33 | N#Cc1ccc(C(=O)CCl)cc1 [10-F10, 4-(2-chloroacetyl)benzonitrile] | 52.5%
34 | Cn1c(=O)oc2cc(C(=O)CCl)ccc21 [10-F07, 6-(2-chloroacetyl)-3-methyl-2,3-dihydro-1,3-benzoxazol-2-one] | 93.125%
35 | CC1Cc2cc(C(=O)CCl)ccc2N1S(C)(=O)=O (stereo not drawn) [10-A04, 2-chloro-1-(1-methanesulfonyl-2-methyl-2,3-dihydro-1H-indol-5-yl)ethan-1-one] | 1.875%
36 | Cc1ccc(C)c(NC(=O)C(C#N)=Cc2ccc3c(c2)OCCO3)c1 [8-L11, 2-cyano-3-(2,3-dihydro-1,4-benzodioxin-6-yl)-N-(2,5-dimethylphenyl)prop-2-enamide] | 108.216%
37 | O=C(CCl)c1cn(-c2cccc(C(F)(F)F)c2)nn1 [10-C09, 2-chloro-1-{1-[3-(trifluoromethyl)phenyl]-1H-1,2,3-triazol-4-yl}ethan-1-one] | -0.3125%
38 | N#CC(=Cc1ccc(Cl)cc1)C(=O)Nc1ccncc1 [8-K20, 3-(4-chlorophenyl)-2-cyano-N-(pyridin-4-yl)prop-2-enamide] | 95.6017%
39 | COC(=O)c1c(C(=O)CCl)c(C)n(C(C)C)c1C [10-K21, methyl 4-(2-chloroacetyl)-2,5-dimethyl-1-(propan-2-yl)-1H-pyrrole-3-carboxylate] | 119.375%
40 | N#CC(=Cc1ccccc1Cl)C(=O)NCc1ccccc1 [9-F13, N-benzyl-3-(2-chlorophenyl)-2-cyanoprop-2-enamide] | 78.2022%
41 | Cc1cc(-n2c(C)cc(C(=O)CCl)c2C)no1 [10-C18, 2-chloro-1-[2,5-dimethyl-1-(5-methyl-1,2-oxazol-3-yl)-1H-pyrrol-3-yl]ethan-1-one] | 123.125%
42 | COc1ccc(N2C(=O)C=CC2=O)c(OC)c1 [10-J15, 1-(2,4-dimethoxyphenyl)-2,5-dihydro-1H-pyrrole-2,5-dione] | 121.875%

Row | Structure (SMILES) | % of control remaining
43 | O=C1CCCc2cc(C(=O)CCl)ccc2N1 [10-M20, 7-(2-chloroacetyl)-2,3,4,5-tetrahydro-1H-1-benzazepin-2-one] | 137.5%
44 | C=CC(=O)Nc1ccccc1CCC(N)=O [1-A18, N-[2-(2-carbamoylethyl)phenyl]prop-2-enamide] | 117.099%
45 | CC(Cl)C(=O)Nc1ccc(NC(=O)c2cccs2)cc1 (centres unmarked) [6-G07, N-[4-(2-chloropropanamido)phenyl]thiophene-2-carboxamide] | 112.683%
46 | N#CC(C(=O)CCl)=C1NC(C23CC4CC(CC(C4)C2)C3)=CS1 [10-F14, 2-[4-(adamantan-1-yl)-2,3-dihydro-1,3-thiazol-2-ylidene]-4-chloro-3-oxobutanenitrile] | 42.1875%
47 | CC(Cl)C(=O)NCCc1nnc2n1CCCCC2 (centres unmarked) [7-D09, 2-chloro-N-(2-{5H,6H,7H,8H,9H-[1,2,4]triazolo[4,3-a]azepin-3-yl}ethyl)propanamide] | 92.3077%
48 | Cc1c(C#N)c(NC(=O)CCl)n(Cc2cccs2)c1C [4-C04, 2-chloro-N-{3-cyano-4,5-dimethyl-1-[(thiophen-2-yl)methyl]-1H-pyrrol-2-yl}acetamide] | 108.623%
49 | C=CC(=O)Nc1cc(-c2ccco2)nn1C(C)(C)C [1-K19, N-[1-tert-butyl-3-(furan-2-yl)-1H-pyrazol-5-yl]prop-2-enamide] | 129.407%
50 | CN1C=CC(=C(C#N)C(=O)CCl)C=C1 [10-G21, 4-chloro-2-(1-methyl-1,4-dihydropyridin-4-ylidene)-3-oxobutanenitrile] | 112.5%
51 | O=C(CCl)Nc1c(Cl)cccc1C(F)(F)F [5-B04, 2-chloro-N-[2-chloro-6-(trifluoromethyl)phenyl]acetamide] | 82.3315%
52 | CCc1ccc(C(=O)CCl)cc1 [10-F18, 2-chloro-1-(4-ethylphenyl)ethan-1-one] | 102.188%
53 | C=CC(=O)Nc1cccc(-c2nc(COC)no2)c1C [1-J08, N-{3-[3-(methoxymethyl)-1,2,4-oxadiazol-5-yl]-2-methylphenyl}prop-2-enamide] | 101.626%
54 | O=C1C=CC(=O)N1c1ccc(SC(F)F)cc1 [10-A18, 1-{4-[(difluoromethyl)sulfanyl]phenyl}-2,5-dihydro-1H-pyrrole-2,5-dione] | 29.6875%
55 | N#CC(=Cc1sc2ccccc2c1Cl)C(=O)NC1CC1 [9-C18, 3-(3-chloro-1-benzothiophen-2-yl)-2-cyano-N-cyclopropylprop-2-enamide] | 110.262%
56 | COc1ccccc1NC(=O)C(C#N)=Cc1ccc(C)s1 [8-B15, 2-cyano-N-(2-methoxyphenyl)-3-(5-methylthiophen-2-yl)prop-2-enamide] | 118.838%
57 | c1ccc(CSSCc2ccccc2)cc1 [10-O21, [(benzyldisulfanyl)methyl]benzene] | 113.125%
58 | COc1ccccc1N1C(=O)C=CC1=O [10-O10, 1-(2-methoxyphenyl)-2,5-dihydro-1H-pyrrole-2,5-dione] | 118.438%
59 | N#CC(=Cc1ccc(C(F)(F)F)cc1)C(=O)Nc1ccccc1 [9-I04, 2-cyano-N-phenyl-3-[4-(trifluoromethyl)phenyl]prop-2-enamide] | 99.7753%
60 | CC(Cl)C(=O)NC(C)c1ccns1 (centres unmarked) [6-P12, 2-chloro-N-[1-(1,2-thiazol-5-yl)ethyl]propanamide] | 84.3415%
61 | O=C1C=CC(=O)N1CCc1ccccc1 [10-E20, 1-(2-phenylethyl)-2,5-dihydro-1H-pyrrole-2,5-dione] | 58.4375%
62 | COc1ccc(C(=O)CCl)c(OC)c1 [10-G18, 2-chloro-1-(2,4-dimethoxyphenyl)ethan-1-one] | 124.375%
